Laboratory results: the supplement of paper PMC5940239
Values without a mark were called inactive.

Test system: Madurella mycetomatis MM55
Experiment: percent growth relative to solvent control; higher = less inhibition, active = 20 or less
Settings: 100 µM; 7 days

Row | Structure (SMILES) | percent growth
1 | CCc1nc2ccc(Cl)cn2c1C(=O)NCc1ccc(N2CCC(c3ccc(OC(F)(F)F)cc3)CC2)cc1 | 126%
2 | O=C(Nc1cccnc1)c1c(O)c2cccc3c2n(c1=O)CC3 | 85.3%
3 | Cc1nn2c(=O)c3c([nH]c2c1-c1ccc(Cl)cc1)CCCC3 | 89.2%
4 | COc1ccc(Oc2ccc([C@@H](C)N(C)c3ncc4c(N)nc(N)nc4n3)cc2)cc1 | 0.491% (active)
5 | COc1ccc2nc(C)cc(OCC(=O)NCc3ccccc3)c2c1 | 83.4%
6 | Cc1nn(C)cc1C(C)Nc1nncc(-c2ccc(C(F)(F)F)cc2)n1 (stereo not drawn) | 61.9%
7 | CN1CCN(S(=O)(=O)c2ccc(-c3ccc4c(Nc5ncc(Cl)cn5)ccnc4c3)cc2)CC1 | 98.9%
8 | CC(C)(C)C(=O)N(CCCCCCN1C[C@H](O)[C@@H](O)[C@H](O)[C@H]1CO)C1CCCCCC1 | 86.6%
9 | CC(C)C(NC(=O)Cc1cccc2ccccc12)C(=O)Nc1cccc(C#N)c1 (stereo not drawn) | 121%
10 | NCCCC(N)(C(=O)O)C(F)F (stereo not drawn) | 133%
11 | CS(=O)(=O)c1cccc(-c2cnc3[nH]cc(-c4ccc(CCC(=O)O)cc4)c3c2)c1 | 95.9%
12 | CCOc1ccc(OCC(=O)Nc2cc(C)cc(C)c2)cc1 | 89.4%
13 | CS(=O)(=O)Cc1nc2ccccc2oc1=O | 87.9%
14 | O=C(Nc1ccc2c(c1)B(O)OC2)c1ccccc1C(F)(F)F | 150%
15 | O=C(NC1CCCCC1)N1CCN(Cc2ccc3c(c2)OCO3)CC1 | 74.6%
16 | Clc1ccc(CN2CCN(C3=NCCN3)CC2)cc1Cl | 122%
17 | COc1cc(C(F)(F)F)nc2ccc(C)c(N)c12 | 77.1%
18 | Cc1ccccc1C(=O)N1N=C(Nc2ccccc2)SC1(C)C | 93.7%
19 | COc1cc(Br)cc2cc(C(=O)Nc3cccc(C(F)(F)F)c3)c(=O)oc12 | 125%

Row | Structure (SMILES) | percent growth
20 | NC(=O)c1cc(Br)ccc1OCCOc1ccccc1 | 92.8%
21 | CC(C)(CN)c1nc(-c2ccc(Cl)c(O)c2)c(-c2ccnc(N)n2)[nH]1 | 88.2%
22 | COCC(C)NC(=O)CSc1ncnc2sc(-c3ccccc3)cc12 (stereo not drawn) | 64.9%
23 | CC(Oc1cccc(Cl)c1)C(=O)Nc1ccc2oc(-c3ccncc3)nc2c1 (stereo not drawn) | 51.2%
24 | CC(C)(C)c1cc(C(=O)Nc2cccnc2)cc(C(=O)Nc2cccnc2)c1 | 153%
25 | Cc1cc(C(=O)Nc2ccc(-c3ccccc3)cc2)no1 | 199%
26 | Cc1cc(O)nc(-n2nc(C)cc2C)n1 | 66.4%
27 | CCc1cc(=O)n(C)c(SC(C)C(=O)Nc2ccc(F)cc2)n1 (stereo not drawn) | 61.1%
28 | O=C(CCC1CCCCC1)Nc1cccc(-c2nnc(-c3ccco3)o2)c1 | 96.1%
29 | CCc1ccc(C(NCc2nc(N)nc(N(C)C)n2)C(C)C)cc1 (stereo not drawn) | 49.1%
30 | CC(=O)N1CCc2cc3nc(C)cc(C)c3cc21 | 84.2%
31 | O=C(NCCc1c[nH]c2ccccc12)c1cc2ccccc2oc1=O | 109%
32 | Nc1ncnc2c1ncn2[C@@H]1O[C@H](COS(=O)(=O)NC(=O)c2ccccc2O)[C@@H](O)[C@H]1O | 60.6%
33 | O=C(NCc1cc(Cl)cc(Cl)c1)c1c(C(F)(F)F)nc2ccccn12 | 107%
34 | C[C@H](C(N)=O)N1CCCC[C@@H]1c1ccc(OCc2cccc(F)c2)cc1 | 92%
35 | N#Cc1nc(-c2ccccc2F)oc1NCCc1ccccc1 | 56.7%
36 | CC(C)(C)OC(=O)N1CCN(c2cc(-c3ccc(Oc4ccccc4)cc3)n[nH]2)CC1 | 112%
37 | Nc1cccnc1Nc1ccc(Cl)cc1 | 80.6%
38 | Cc1ccc(Oc2ccc(NC(=O)CNc3ccccc3N3CCCC3=O)cc2)cc1 | 107%
